Test results reported in PubChem BioAssay (NCATS).
“And” between values parts separate entries of the source, which are not always exact repeats. Identical values can stand only once. Inconclusive results are not listed. Some compounds were tested as several samples or in several runs, with calls that do not always agree. The source made the active and inactive calls. Unless noted, calls come from the whole dose curve; as a rule, active = well fitted curve in either direction with a large enough effect (not every such curve was filed as active); inconclusive = small, poorly fitted or top-dose-only effect, or another doubt; inactive = flat fitted curve, though single readings scatter.

Legend:
[1] = AP1 Signaling Pathway (AID 357); conditions: ME-180 AP-1-bla reporter, EGF-induced, beta-lactamase ratio, 5 h;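 note: ME-180 reporter cells stimulated with EGF at its EC50 level; % is set by controls: 0 for no effect and ±100 for the full control effect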
Method in brief: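 In this screen, ME-180 cells in Opti-MEM with 0.5% dialyzed FBS received EC50 EGF and compound titrations for 5 h. AP-1 reporter beta-lactamase was detected via CCF4 ratio, giving AC50 for positive and negative modulators.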

[2] = target: Cytochrome P450 1A2 (Homo sapiens) (UniProt P05177); assay: p450-cyp1a2 (AID 410; calls by dose curve; note: potency is the fitted concentration of half-maximal effect;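 for activity change, negative = inhibition: -100% = full effect of reference inhibitor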)
Method in brief: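 Inhibition was calculated relative to 57 uM furafylline (full inhibition). The reaction used human CYP1A2 at 20nM with Luciferin-ME at its Km, 100uM, driven by an NADPH-regenerating system for 60 min at room temperature.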

[3] = Cell Viability - BJ (AID 421; calls by dose curve;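 note: potency is the fitted concentration of half-maximal effect; cells exposed to compound for 40 hours at 37 °C before readout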); conditions: BJ fibroblast viability, qHTS
Method in brief: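 Normal human BJ foreskin fibroblasts, 1500/well in complete medium, treated 40 hr at 37 °C. Cellular ATP by CellTiter-Glo luminescence; normalized to DMSO and 100 uM tamoxifen, AC50 from Hill fit.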

[4] = Cell Viability - Jurkat (AID 426;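 active = dose-dependent loss of cell ATP signal giving a full or clear fitted curve, ranked by lower potency value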; note: potency is the fitted concentration of half-maximal effect); conditions: qHTS
Method in brief: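 Seed 5000 Jurkat E6-1 cells/well; add compound; incubate 40 hr at 37 °C; add CellTiter-Glo; wait 20 min at room temperature; read luminescence. Fit concentration-response with Hill equation for AC50.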

[5] = Cell Viability - Hek293 (AID 427;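 active = compounds whose dose-response curve shows a full or clear partial loss of cell viability, called from curve shape rather than a numeric limit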;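 note: potency is the fitted concentration of half-maximal effect; cells exposed to compound for 40 hours at 37 °C before reading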); conditions: qHTS
Method in brief: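 HEK293 cells in complete medium were exposed to compound for 40 hr at 37 °C, then cellular ATP was read by CellTiter-Glo luminescence. Data were normalized to DMSO (basal) and 100 uM tamoxifen (100% inhibition), and AC50 came from Hill fits.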

[6] = Cell Viability - HepG2 (AID 433; calls by dose curve;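 note: potency is the fitted concentration of half-maximal effect; potency for ATP loss meaning cytotoxicity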); conditions: qHTS
Method in brief: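 HepG2 cells, 1500 per well, treated 40 hr at 37 °C in complete medium; viability from intracellular ATP by CellTiter-Glo luminescence. Normalized to DMSO and 100 uM tamoxifen; AC50 from Hill fit of qHTS concentration-response.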

[7] = Cell Viability - MRC5 (AID 434; calls by dose curve;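 note: potency is the fitted concentration of half-maximal effect; potency reflects cytotoxicity seen as loss of intracellular ATP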); conditions: MRC5 lung fibroblast viability, qHTS
Method in brief: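 MRC5 normal human lung fibroblasts (1500/well) were treated with compounds for 40 hr at 37 °C in complete medium, and viable cells were measured as intracellular ATP by CellTiter-Glo luminescence. AC50 came from Hill fits, normalized to DMSO and 100 uM tamoxifen.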

[8] = Cell Viability - SK-N-SH (AID 435; calls by dose curve;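 note: potency is the fitted concentration of half-maximal effect; compound exposure lasted 40 h at 37 °C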); conditions: SK-N-SH neuroblastoma cell viability qHTS
Method in brief: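 SK-N-SH neuroblastoma cells (1500/well) treated 40 h at 37 °C in complete medium; viability read as cellular ATP by CellTiter-Glo luminescence. Normalized to DMSO and 100 uM tamoxifen; AC50 from Hill fits of qHTS concentration-response.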

[9] = NFAT Signaling Pathway (AID 444); conditions: Jurkat NFAT-bla M1, carbachol, beta-lactamase ratio, 5 h;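 note: carbachol stimulus at about its EC50 of 1 µM final; % is set by controls: 0 for no effect and ±100 for the full control effect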
Method in brief: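 Jurkat cells carrying an NFAT-driven β-lactamase reporter and co-transfected muscarinic M1 receptor were treated with compound plus carbachol (1 uM final, an EC50 level) for 5 h at 37 °C. CCF4 loading followed for 1 h at RT; 460/530 nm ratio gave %activity.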

[10] = Stat Signaling Pathway (AID 446); conditions: ME-180 SIE beta-lactamase reporter, IL-6 stimulated, 5 h;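 note: ME-180 cervical cancer cells given 40 pM IL-6 alongside compound; SIE-controlled beta-lactamase reporter measured as 460/530 nm FRET emission ratio; % is set by controls: 0 for no effect and ±100 for the full control effect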
Method in brief: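 ME-180 cells carrying a SIE-driven beta-lactamase reporter are stimulated with 40 pM IL-6 for 5 h at 37C in the presence of compound. The 460/530 nm FRET substrate ratio is read after 2.5 h at RT. Data are normalised to 300 pM IL-6 and to 125 nM JAK inhibitor controls.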

[11] = target: Glucocorticoid receptor (Homo sapiens) (UniProt P04150); assay: GR-GFP Redistribution (AID 450;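 active = compounds whose dose series gives a full or clear partial fitted curve of increased nuclear translocation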; note: potency is the fitted concentration of half-maximal effect); conditions: U2OS GR-GFP nuclear translocation, laser cytometry, 2 h
[12] = target: Glucocorticoid receptor (Homo sapiens) (UniProt P04150); assay: GR-EFC Redistribution (AID 451; calls by dose curve; note: potency is the fitted concentration of half-maximal effect); conditions: CHO-K1 GR-EFC translocation, beta-gal luminescence, 2 h
Method in brief: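 CHO-K1 cells stably expressing nuclear-localized β-gal enzyme acceptor and GR fused C-terminally to the enzyme donor fragment; ligand-driven nuclear translocation restores β-gal by complementation. Compounds titrated up to 46 uM final, 2 h at 37 °C; luminescence read.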

[13] = target: Mitogen-activated protein kinase 10 (Mus musculus) (UniProt Q61831); assay: JNK3 AlphaScreen Assay (AID 530);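 note: kinase came from lysate of stimulated human HepG2 cells; signal reports phosphorylation of biotinylated GST-cJun 1-79 at Ser73 with 10 µM ATP; % is set by controls: 0 for no effect and ±100 for the full control effect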
Method in brief: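 JNK3 came from HepG2 lysates pre-activated with IL-1beta and TNF-alpha and phosphorylated biotinylated GST-cJun (1-79) at 10 uM ATP, pH 7.6, room temperature. Compounds were titrated. AlphaScreen signal used anti-phospho-cJun (Ser73) antibody.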

[14] = Cell Viability - N2a (AID 540; active = well fitted curve in the direction sought with a large enough effect; an effect the other way counts as inactive or inconclusive;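 note: plate controls were DMSO alone for no effect and tamoxifen control for full effect; nearly all actives have a fitted effect of over 45% in size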)
Method in brief: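 First, 1500 N2a cells per well incubate 5 hr at 37 °C; next, compounds are added and incubated 40 hr at 37 °C; finally CellTiter-Glo is added and luminescence read after 20 min, with AC50 derived by Hill modeling.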

[15] = Cell Viability - NIH 3T3 (AID 541; active = well fitted curve in the direction sought with a large enough effect; an effect the other way counts as inactive or inconclusive;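 note: plate controls were DMSO alone for no effect and tamoxifen positive control for full effect; nearly all actives have a fitted effect of over 25% in size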)
Method in brief: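 AC50 values reflect concentration-dependent loss of intracellular ATP in NIH 3T3 cells after 40 hr treatment in complete culture medium, quantified by luciferase-based luminescence.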

[16] = Cell Viability - HUV-EC-C (AID 542; active = well fitted curve in the direction sought with a large enough effect; an effect the other way counts as inactive or inconclusive; note: % is set by controls: 0 for no effect and ±100 for the full control effect; nearly all actives have a fitted effect of over 35% in size)
Method in brief: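 Decrease in cellular ATP, quantified by luciferase luminescence, reflects toxicity in normal human vascular endothelial HUV-EC-C cells given compound for 40 hr in complete culture medium. Values are AC50s from concentration-response curves.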

[17] = Cell Viability - H-4-II-E (AID 543; active = well fitted curve in the direction sought with a large enough effect; an effect the other way counts as inactive or inconclusive; note: % is set by controls: 0 for no effect and ±100 for the full control effect; nearly all actives have a fitted effect of over 35% in size)
Method in brief: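 Here, cytotoxicity is measured in the rat hepatoma line H-4-II-E as loss of intracellular ATP after 40 hr compound treatment, detected by luciferase luminescence.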

[18] = Cell Viability - SH-SY5Y (AID 544; active = well fitted curve in the direction sought with a large enough effect; an effect the other way counts as inactive or inconclusive;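 note: 0% = DMSO alone and -100% = 100 µM tamoxifen; nearly all actives have a fitted effect of over 55% in size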)
Method in brief: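 Cytotoxicity is scored as a concentration-dependent fall in intracellular ATP in human SH-SY5Y cells treated 40 hr in complete culture medium. Potency is expressed as AC50 from a Hill equation fit.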

[19] = Cell Viability - Renal Proximal Tubule (AID 545; active = well fitted curve in the direction sought with a large enough effect; an effect the other way counts as inactive or inconclusive;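 note: 0% = DMSO only and -100% = 100 µM tamoxifen; nearly all actives have a fitted effect of over 40% in size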)
Method in brief: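 Rat renal proximal tubule primary cells, 1000/well, exposed to compounds for 40 hr at 37 °C in complete medium; cellular ATP read by CellTiter-Glo luminescence. AC50 from concentration-response fitted with standard Hill equation.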

[20] = at 38 µM (top of the series) unless noted

Chain of Glucocorticoid receptor (Homo sapiens) (P04150 whole entry, looked up, the tested form may be a part): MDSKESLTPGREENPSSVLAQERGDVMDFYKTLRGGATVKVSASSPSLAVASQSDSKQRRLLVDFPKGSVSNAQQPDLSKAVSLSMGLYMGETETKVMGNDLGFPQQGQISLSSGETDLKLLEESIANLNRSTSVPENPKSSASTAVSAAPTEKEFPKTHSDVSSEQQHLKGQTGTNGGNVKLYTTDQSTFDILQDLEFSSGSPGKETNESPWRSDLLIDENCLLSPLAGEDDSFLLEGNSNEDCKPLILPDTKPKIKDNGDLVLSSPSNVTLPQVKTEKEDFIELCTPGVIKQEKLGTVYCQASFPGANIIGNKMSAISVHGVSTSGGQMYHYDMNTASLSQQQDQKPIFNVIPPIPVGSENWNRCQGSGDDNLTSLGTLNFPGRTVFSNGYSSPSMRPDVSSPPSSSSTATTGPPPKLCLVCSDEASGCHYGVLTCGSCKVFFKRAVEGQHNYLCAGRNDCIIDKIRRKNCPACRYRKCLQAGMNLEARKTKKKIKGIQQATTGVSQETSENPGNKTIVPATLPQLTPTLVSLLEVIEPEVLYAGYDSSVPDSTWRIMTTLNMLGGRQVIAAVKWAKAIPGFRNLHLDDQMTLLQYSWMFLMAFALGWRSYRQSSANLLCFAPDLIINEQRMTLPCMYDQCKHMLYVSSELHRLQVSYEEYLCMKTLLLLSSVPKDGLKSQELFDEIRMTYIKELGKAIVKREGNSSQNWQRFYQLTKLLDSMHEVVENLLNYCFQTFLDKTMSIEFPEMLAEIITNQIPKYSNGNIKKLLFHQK
Chain of Cytochrome P450 1A2 (Homo sapiens) (P05177 whole entry, looked up): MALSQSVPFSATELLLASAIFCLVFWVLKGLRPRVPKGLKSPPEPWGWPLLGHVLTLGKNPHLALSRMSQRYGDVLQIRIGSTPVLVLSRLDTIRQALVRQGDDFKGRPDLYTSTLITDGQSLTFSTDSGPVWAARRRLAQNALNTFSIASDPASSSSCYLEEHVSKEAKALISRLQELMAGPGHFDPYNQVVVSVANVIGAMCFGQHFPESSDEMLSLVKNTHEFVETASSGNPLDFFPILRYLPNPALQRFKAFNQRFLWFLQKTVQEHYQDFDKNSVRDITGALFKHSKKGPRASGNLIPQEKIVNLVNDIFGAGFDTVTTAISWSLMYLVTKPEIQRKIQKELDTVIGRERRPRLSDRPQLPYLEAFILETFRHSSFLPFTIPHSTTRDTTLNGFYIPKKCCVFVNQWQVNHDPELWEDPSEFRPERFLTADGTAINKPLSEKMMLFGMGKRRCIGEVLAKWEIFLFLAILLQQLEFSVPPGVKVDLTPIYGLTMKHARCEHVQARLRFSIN

NC(=O)c1ccccc1
inactive: activity change, negative = inhibition [1, 20] -2.04% | Potency [2] | Potency [3] > 92 µM | Potency [4] > 92 µM | Potency [5] > 92 µM | Potency [6] > 92 µM | Potency [7] > 92 µM | Potency [8] > 92 µM | activity change, negative = inhibition [9, 20] 20.6% | activity, negative = inhibition [10, 20] -35.6% | Potency [11] > 46 µM | Potency [12] > 46 µM | outcome [13] | outcome [14] | outcome [15] | outcome [16] | outcome [17] | outcome [18] | outcome [19]

O=C(O)/C(=C/c1c(C(=O)O)[nH]c2cc(Cl)cc(Cl)c12)c1ccccc1
active: Potency [2] 12.6 µM
inactive: activity change, negative = inhibition [1, 20] 1.71% | activity change, negative = inhibition [9, 20] -3.51% | activity, negative = inhibition [10, 20] 10.5% | Potency [11] > 46 µM | Potency [12] > 46 µM

Cn1c(=O)c2[nH]c(-c3ccc(S(=O)(=O)O)cc3)nc2n(C)c1=O
inactive: activity change, negative = inhibition [1, 20] 8.6% | Potency [2] | activity change, negative = inhibition [9, 20] 8.07% | activity, negative = inhibition [10, 20] 18% | Potency [11] > 46 µM | Potency [12] > 46 µM

O=[N+]([O-])c1cccc2cn[nH]c12
inactive: activity change, negative = inhibition ([1]; at 17.2 µM (top of the series)) -15.6% | activity change, negative = inhibition ([1]; at 38 µM (top of the series)) 0.682% | activity change, negative = inhibition ([9]; at 17.2 µM (top of the series)) -4.2% | activity change, negative = inhibition ([9]; at 38 µM (top of the series)) -7.34% | activity, negative = inhibition ([10]; at 17.2 µM (top of the series)) -4.16% | activity, negative = inhibition ([10]; at 38 µM (top of the series)) -5.67% | Potency [11] > 46 µM and > 20.6 µM | Potency [12] > 46 µM
active: Potency [2] 12.6 µM and 2.51 µM

O=c1[nH]c2ccccc2c2ccccc12
active: Potency [2] 0.251 µM
inactive: activity change, negative = inhibition [1, 20] -9.69% | activity change, negative = inhibition [9, 20] 8.86% | activity, negative = inhibition [10, 20] -7.28% | Potency [11] > 46 µM | Potency [12] > 46 µM

O=C(O)c1cc(=O)cc(C(=O)O)[nH]1
inactive: activity change, negative = inhibition [1, 20] -11.2% | Potency [2] | activity change, negative = inhibition [9, 20] -5.4% | activity, negative = inhibition [10, 20] 10.8% | Potency [11] > 46 µM | Potency [12] > 46 µM

Oc1ccc(Cn2cc[nH]c2=S)cc1
inactive: activity change, negative = inhibition [1, 20] -3.65% | activity change, negative = inhibition [9, 20] 3.63% | activity, negative = inhibition [10, 20] 25% | Potency [11] > 46 µM | Potency [12] > 46 µM
active: Potency [2] 6.31 µM

C[C@H](NC(=O)/C(C#N)=C/c1ccc(O)c(O)c1)c1ccccc1
inactive: activity change, negative = inhibition [1, 20] -18.9% and -19.7% | activity change, negative = inhibition [9, 20] -20.6% and -13.5% | activity, negative = inhibition [10, 20] -15.4% | Potency [11] > 46 µM | Potency [12] > 46 µM
active: Potency [2] 31.6 µM and 15.8 µM

COc1ccc(CCN(C)CCc2ccc(OC)c(OC)c2)cc1OC
inactive: activity change, negative = inhibition [1, 20] 10.7% | Potency [2] | activity change, negative = inhibition [9, 20] -20.2% | activity, negative = inhibition [10, 20] -14.4% | Potency [11] > 46 µM | Potency [12] > 46 µM

O=C(O)c1ccccc1Nc1ccccc1
inactive: activity change, negative = inhibition [1, 20] 4.51% | activity change, negative = inhibition [9, 20] 6% | activity, negative = inhibition [10, 20] -15.6% | Potency [11] > 46 µM | Potency [12] > 46 µM
active: Potency [2] 15.8 µM

C#CCn1c(=O)c2c(ncn2C)n(C)c1=O
inactive: activity change, negative = inhibition [1, 20] 8.56% | Potency [2] | activity change, negative = inhibition [9, 20] 5.67% | activity, negative = inhibition [10, 20] 16.8% | Potency [11] > 46 µM | Potency [12] > 46 µM

O=c1ccc2c(OCCCCc3ccccc3)c3ccoc3cc2o1
inactive: activity change, negative = inhibition [1, 20] -12.4% | activity change, negative = inhibition [9, 20] -20.3% | activity, negative = inhibition [10, 20] 3.59% | Potency [11] > 46 µM | Potency [12] > 46 µM
active: Potency [2] 0.501 µM

Cn1c(=O)[nH]c2ncn(C)c2c1=O
inactive: activity change, negative = inhibition [1, 20] 0.808% | Potency [2] | activity change, negative = inhibition [9, 20] -1.89% | activity, negative = inhibition [10, 20] 3.46% | Potency [11] > 46 µM | Potency [12] > 46 µM | outcome [13]

CNc1cc(NS(=O)(=O)c2ccc(N)cc2)nc(NC)n1
inactive: activity change, negative = inhibition [1, 20] 4.35% | Potency [2] | activity change, negative = inhibition [9, 20] 3.2% | activity, negative = inhibition [10, 20] 13.2% | Potency [11] > 46 µM | Potency [12] > 46 µM

CC[N+](CC)(CC)CC(=O)Nc1c(C)cccc1C
inactive: activity change, negative = inhibition [1, 20] 6.05% | activity change, negative = inhibition [9, 20] -27.1% | activity, negative = inhibition [10, 20] -19.8% | Potency [11] > 46 µM | Potency [12] > 46 µM
inactive and 31.6 µM (active): Potency [2]

N#CC(C#N)=C(N)/C(C#N)=C/c1ccc(O)cc1
active: Potency [2] 3.98 µM
inactive: activity change, negative = inhibition [1, 20] -3.7% | activity change, negative = inhibition [9, 20] 3.6% | activity, negative = inhibition [10, 20] 5.06% | Potency [11] > 46 µM | Potency [12] > 46 µM

C[C@H](O)C(=O)C1=Nc2c(nc(N)[nH]c2=O)NC1
inactive: activity change, negative = inhibition [1, 20] 12.2% | Potency [2] | activity change, negative = inhibition [9, 20] -2.7% | activity, negative = inhibition [10, 20] -2.31% | Potency [11] > 46 µM | Potency [12] > 46 µM

O=S(=O)(c1cccc2c(Cl)cccc12)N1CCCNCC1
active: Potency [2] 15.8 µM
inactive: activity change, negative = inhibition [1, 20] -0.881% | activity change, negative = inhibition [9, 20] 3.5% | activity, negative = inhibition [10, 20] -1.55% | Potency [11] > 46 µM | Potency [12] > 46 µM
